Drawing on PubChem BioAssay, this text covers composite z-score and z-score for 14 compounds.

Molecules are shown by their SMILES. Calls of active or inactive are those of the source. Unless noted, no rule for the calls is given here.

The test system of test [1] is XIP peptide (Xip251-270) binding. As to the kind of experiment: XIP fragment 251-270 binding compounds – biochemical, small-molecule microarray, fluorescence 635/667 nm, 0.1 µg/mL protein, primary screen (AID 1182). The following applies: fluorescent protein binding, 635 nm, higher = more signal, called active from +8 up or from −8 down.
In another test the test system is XIP peptide (Xip251-270). Description: compounds binding XIP fragment 251-270 – biochemical, small-molecule microarray, fluorescence 635/667 nm, 0.5 µg/mL protein, primary screen (AID 1183). The following applies: fluorescence 635 nm, higher = more signal.
Test [2] in a line: blood-stage malaria parasite viability loss – strain 3D7, DAPI fluorescence, 100 nL, primary screen (AID 1184).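 Also: parasites grown inside human red blood cells in medium with human serum.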 The following applies: P. falciparum 3D7 growth, 3 d, higher = more signal.
In test [3] the target is Homeobox protein Hox-A13 (Mus musculus) (UniProt Q62424). As to the kind of experiment: disruptors of Hoxa13 oligonucleotide interaction – biochemical, fluorescence polarization, labeled oligonucleotide, primary screen (AID 1185). Conditions: Hoxa13:DNA binding, 15 min, higher = more signal, called active from +8 up or from −8 down.
Sequence of Homeobox protein Hox-A13 (Mus musculus) (Q62424 whole entry, looked up): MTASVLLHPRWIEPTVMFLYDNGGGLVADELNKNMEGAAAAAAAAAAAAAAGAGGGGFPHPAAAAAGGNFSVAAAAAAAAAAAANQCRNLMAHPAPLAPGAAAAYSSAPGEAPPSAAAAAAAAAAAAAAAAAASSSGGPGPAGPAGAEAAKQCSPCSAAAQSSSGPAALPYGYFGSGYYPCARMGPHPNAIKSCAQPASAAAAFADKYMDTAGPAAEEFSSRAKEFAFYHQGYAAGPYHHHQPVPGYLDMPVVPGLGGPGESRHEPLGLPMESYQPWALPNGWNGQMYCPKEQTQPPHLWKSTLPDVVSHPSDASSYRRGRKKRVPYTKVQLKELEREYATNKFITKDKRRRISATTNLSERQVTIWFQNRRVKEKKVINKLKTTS
A short description of test [4]: blockers of DNA damage checkpoint Chk1 activation – imaging, HeLa, hydroxyurea, phospho-Chk1 antibody, percent positive cells, primary screen (AID 1186). Conditions: hydroxyurea-induced phospho-Chk1 immunofluorescence imaging, higher = more signal.
Test [5] is described as follows: blockers of DNA damage checkpoint Chk1 activation – imaging, HeLa, hydroxyurea, phospho-Chk1 nuclear intensity, primary screen (AID 1187). The following applies: hydroxyurea-induced phospho-Chk1 immunofluorescence imaging, higher = more signal.

Regarding `C=CCC(OC(C)=O)[C@@H]1[C@@H](N(Cc2cccc3ccccc23)C(=O)c2cccc3ccccc23)c2cc(OCCCO)ccc2N1C(=O)c1ccc2ccccc2n1` (some centres undefined), the composite z-score in test [1] is 0.376 (inactive); with XIP peptide (Xip251-270), 0.343. Further, the z-score in test [2] was -1.29; in test [3], -2.11 (inactive); in test [4], 0.316 (inactive); in test [5], 0.545 (inactive).
`N#Cc1ccc(NN2C(C(O)c3cccs3)C=CC3C(=O)N(c4ccccc4)C(=O)C32)cc1` (centres undefined): the composite z-score in test [1] was 0.529 (inactive); in the test on XIP peptide (Xip251-270), 0.477. Also, the z-score in test [2] was 0.407; in test [3], -2.34 (inactive); in test [4], 0.0213 (inactive); in test [5] it was -0.548 (inactive).
Take `C=CCOC(=O)[C@H]1[C@@H]2C(=O)O[C@@H](c3ccccc3)[C@@H](c3ccccc3)N2[C@@H](c2ccc(OCCOC(=O)[C@@H]3C[C@@H]4C(=O)NCC(=O)N4[C@@H]3c3ccc(O)cc3)cc2)[C@]12C(=O)Nc1ccccc12`: the composite z-score is 0.941 (inactive) in test [1] and 0.854 in the test on XIP peptide (Xip251-270). Besides, the z-score in test [2] was -1.86; in test [3], 0.503 (inactive); in test [4], -0.341 (inactive); in test [5], 0.559 (inactive).
As to `COc1ccc(C(=O)Nc2cccc(CN3C(=O)[C@]4(O[C@H](CC(=O)N5CCC[C@H]5CO)[C@@H]([Si](C)(C)c5ccc(OC)cc5)[C@@H]4C)c4ccccc43)c2)cc1`, the composite z-score in test [1] is 1.64 (inactive); in the test with XIP peptide (Xip251-270) it was 0.687. Besides, the z-score in test [2] was -1.34; in test [3], -2.44 (inactive); in test [4], -0.0977 (inactive); in test [5], 0.131 (inactive).
For the compound `NC(=O)NCC#Cc1ccc2c(c1)[C@]1(C(=O)N2)[C@H](C(=O)NC[C@H](O)c2ccccc2)[C@H]2C(=O)O[C@H](c3ccccc3)[C@H](c3ccccc3)N2[C@@H]1c1ccc(O)cc1`, the values for the composite z-score (in test [1]; with XIP peptide (Xip251-270)) were 5.26 (inactive) and 0.432, respectively. In addition, the z-score is 0.872 in test [2], -4.24 (inactive) in test [3], -0.0342 (inactive) in test [4] and -0.468 (inactive) in test [5].
For `CCOC(=O)[C@H]1C/C=C/C[C@H](C(=O)OCC)C(=O)O[C@H]2[C@@H](OC)O[C@H](CO)[C@@H](OC(=O)Nc3ccc4c(c3)OCO4)[C@@H]2OC1=O`, the values for the composite z-score (in test [1]; in the test on XIP peptide (Xip251-270)) were 1.28 (inactive) and 0.832, respectively. The z-score is -1.95 in test [2], -2.27 (inactive) in test [3], -0.18 (inactive) in test [4] and -0.0843 (inactive) in test [5].
On to `C=CCNC(=O)[C@@H]1[C@H]2C(=O)O[C@H](c3ccccc3)[C@H](c3ccccc3)N2[C@H](c2ccc(OCCO)cc2)[C@@]12C(=O)Nc1ccccc12`, for which the results for the composite z-score (in test [1]; in the test on XIP peptide (Xip251-270)) were 0.0997 (inactive) and 0.371, respectively. Moreover, the z-score in test [2] was -1.09; in test [3] it was -4.6 (inactive); in test [4], -0.122 (inactive); in test [5] it was -0.303 (inactive).
On to `C=CC[C@@]1(C(=O)O)N=C(c2ccc(OCCCO)cc2)O[C@@H]1c1ccccc1N=[N+]=[N-]`, for which the figures for the composite z-score (in test [1]; with XIP peptide (Xip251-270)) were 0.926 (inactive) and 0.823, respectively. Further, the z-score was -0.814 in test [2], -6.19 (inactive) in test [3], 0.103 (inactive) in test [4] and -0.0861 (inactive) in test [5].
On to `Cc1cc(C)cc(N2C(=O)CS(=O)(=O)C2c2cccc([N+](=O)[O-])c2)c1` (centres undefined), for which the composite z-score in test [1] was 2.64 (inactive); with XIP peptide (Xip251-270), 0.0376. In addition, the z-score was 0.494 in test [2], -0.0181 (inactive) in test [3], -0.0327 (inactive) in test [4] and 0.353 (inactive) in test [5].
Turning to `Cc1ccc(S[C@]2(C(=O)NCCN3CCOCC3)CC(=O)N(Cc3cc(C(F)(F)F)cc(C(F)(F)F)c3)[C@@H]2c2ccc(CO)cc2I)cc1`, the composite z-score in test [1] is 0.476 (inactive); with XIP peptide (Xip251-270), 0.241. Moreover, the z-score was 0.439 in test [2], -2.98 (inactive) in test [3], -0.064 (inactive) in test [4] and -0.0538 (inactive) in test [5].
As for `O=C1O[C@H](c2ccccc2)[C@H](c2ccccc2)N2[C@H]1[C@@H](C(=O)O)[C@]1(C(=O)Nc3ccc(C#CC4=CCCCC4)cc31)[C@H]2c1ccc(OCCO)cc1`, the values for the composite z-score (in test [1]; in the test on XIP peptide (Xip251-270)) were 0.4 (inactive) and 0.813, respectively. The z-score in test [2] was -0.656; in test [3], -5.08 (inactive); in test [4], 0.222 (inactive); in test [5], -0.0216 (inactive).
Regarding `O=C1O[C@H](c2ccccc2)[C@H](c2ccccc2)N2[C@H]1[C@@H](C(=O)Nc1nc3ccccc3s1)[C@]1(C(=O)Nc3ccccc31)[C@H]2c1ccc(O)cc1`, the composite z-score in test [1] was -0.0105 (inactive); in the test on XIP peptide (Xip251-270) it was 0.143. The z-score was -0.739 in test [2], -0.0851 (inactive) in test [3], 0.282 (inactive) in test [4] and 0.134 (inactive) in test [5].
As to `CCCCCN1CC=CC23O[C@@H]4/C=C\CCCOC(=O)C4[C@H]2C(=O)N(CCCCCCO)[C@@H]3C1=O` (some centres undefined), the composite z-score is 0.403 (inactive) in test [1] and -0.0516 in the test on XIP peptide (Xip251-270). The z-score in test [2] is -1.13; in test [3] it was -5.27 (inactive); in test [4] it was -0.792 (inactive); in test [5], -0.702 (inactive).
Turning to `O=C(O)[C@@]1(Cc2ccccc2)N=C(c2ccc(OCCCO)cc2)O[C@H]1c1ccccc1`, the composite z-score is 0.213 (inactive) in test [1] and 0.427 in the test on XIP peptide (Xip251-270). The z-score was 0.653 in test [2], -5.03 (inactive) in test [3], -0.294 (inactive) in test [4] and -0.224 (inactive) in test [5].
